BAZ2B block: inhibitors of human BAZ2B bromodomain; AlphaScreen BAZ2B-H3K14Ac peptide displacement; Potency, µM (titrated, usually from 114 µM), without a hit: top-dose activity change, negative = inhibition, actives largely listed as inhibitors; actives 4.4% (n = 360,000); also: % is scaled to controls: 0 for no effect and ±100 for the full control effect; nearly all actives have a fitted effect of over 60% in size
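Multi-concentration screen (max 110 uM) measuring displacement of acetylated histone H3 peptide from BAZ2B by AlphaScreen, using 50 nM protein, 50 nM peptide and 10 ug/mL streptavidin donor plus Ni-chelate acceptor beads.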
Sfp PPTase inh: inhibitors of Bacillus subtilis Sfp phosphopantetheinyl transferase; Q9F4F7; Biochemical Sfp PPTase activity, qHTS; Potency, µM, without a hit: largest response in the series, negative = inhibition, usual class: inhibitors; actives 3.5% (n = 310,000); AID 1490;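 also: the enzyme is Sfp with the accession as filed and its product quenches rhodamine fluorescence; 0% = enzyme reaction without inhibitor and -100% = no enzyme wells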
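Compounds were incubated with enzyme (final 15 nM) for 15 min at room temperature before substrate addition started the reaction. Fluorescence at 525 nm excitation, 598 nm emission was recorded immediately and after 30 minutes.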
G9a inh: blocks human histone lysine methyltransferase G9a. G9a H3K9 monomethylation, AlphaScreen, 2 h. AID 504332. actives 8.8% (n = 350,000). Potency, µM (series often up to 102 µM), for inactives: top-dose activity, negative = inhibition, actives largely listed as inhibitors. Q96KQ7; also: % is scaled to controls: 0 for no effect and ±100 for the full control effect; nearly all actives have a fitted effect of over 75% in size
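Signal arises when biotinylated H3K9 peptide, once monomethylated, bridges streptavidin donor and antibody-captured acceptor beads. Enzyme at 20 nM was preincubated 15 min with test compounds; peptide 500 nM and SAM 20 uM then reacted for 2 h.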
L3MBTL1 block: inhibitors of human L3MBTL1; AlphaScreen L3MBTL1–H3K9me1 peptide binding; Potency, µM (series often up to 57.1 µM), inactives show at the top dose activity, negative = inhibition, actives largely listed as inhibitors; actives 0.66% (n = 230,000); AID 485360; also: % is scaled to controls: 0 for no effect and ±100 for the full control effect; nearly all actives have a fitted effect of over 60% in size
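Displacement of a biotinylated histone H3(1-15) peptide monomethylated at Lys9 (75 nM) from L3MBTL1 (50 nM) was measured by AlphaScreen after a 30 min room-temperature compound incubation; cefsulodin titration served as intraplate control.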
JMJD2A Tudor inh: JMJD2A Tudor domain (human) inhibition | O75164 | AlphaScreen JMJD2A-Tudor / H3K4me3 peptide binding | Potency, µM (series often up to 114 µM), for the others: at the top dose activity change, negative = inhibition, most hits filed as inhibitors | actives 4.4% (n = 390,000); also: % is scaled to controls: 0 for no effect and ±100 for the full control effect; nearly all actives have a fitted effect of over 50% in size
Target sequence (O75164 whole entry, looked up, the tested form may be a part): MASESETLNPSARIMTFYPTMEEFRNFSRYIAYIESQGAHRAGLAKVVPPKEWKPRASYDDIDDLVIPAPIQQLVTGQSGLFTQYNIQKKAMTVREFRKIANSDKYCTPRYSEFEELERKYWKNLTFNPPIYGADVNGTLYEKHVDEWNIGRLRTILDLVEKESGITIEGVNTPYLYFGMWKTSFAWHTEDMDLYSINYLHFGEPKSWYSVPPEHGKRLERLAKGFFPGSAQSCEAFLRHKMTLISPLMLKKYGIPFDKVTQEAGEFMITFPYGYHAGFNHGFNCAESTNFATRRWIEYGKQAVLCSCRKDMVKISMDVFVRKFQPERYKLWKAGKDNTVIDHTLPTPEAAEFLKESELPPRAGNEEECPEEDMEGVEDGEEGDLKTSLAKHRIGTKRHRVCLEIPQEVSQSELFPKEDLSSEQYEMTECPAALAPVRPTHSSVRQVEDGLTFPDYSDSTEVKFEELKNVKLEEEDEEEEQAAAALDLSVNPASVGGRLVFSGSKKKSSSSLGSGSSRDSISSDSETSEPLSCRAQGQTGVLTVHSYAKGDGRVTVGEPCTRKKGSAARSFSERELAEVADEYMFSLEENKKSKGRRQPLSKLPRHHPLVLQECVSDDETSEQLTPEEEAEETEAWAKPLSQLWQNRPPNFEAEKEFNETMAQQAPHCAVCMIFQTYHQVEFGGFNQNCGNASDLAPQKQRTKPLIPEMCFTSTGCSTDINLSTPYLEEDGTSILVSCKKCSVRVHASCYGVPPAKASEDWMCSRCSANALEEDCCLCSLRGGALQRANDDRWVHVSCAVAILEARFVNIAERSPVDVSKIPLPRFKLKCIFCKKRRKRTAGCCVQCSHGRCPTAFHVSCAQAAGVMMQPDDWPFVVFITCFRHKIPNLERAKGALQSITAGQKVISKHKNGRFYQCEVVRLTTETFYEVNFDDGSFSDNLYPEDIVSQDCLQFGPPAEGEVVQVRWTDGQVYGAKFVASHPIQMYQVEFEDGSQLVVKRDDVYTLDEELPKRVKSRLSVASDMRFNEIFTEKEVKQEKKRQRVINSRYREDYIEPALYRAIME
HP1b chromo inh: blocks HP1-beta chromodomain binding to methylated histone tails; P83916; AlphaScreen HP1-beta / biotin-H3K9me3 peptide binding; Potency, µM (highest dose often 114 µM), inactives show at the highest dose activity change, negative = inhibition, actives largely listed as inhibitors; actives 0.56% (n = 390,000); AID 540317; also: nearly all actives have a fitted effect of over 70% in size
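Compound inhibition of the preformed complex between 50 nM HP1-beta and 50 nM biotinylated H3K9me3 peptide was read by AlphaScreen. Buffer was PBS pH 7.4 with 0.01% Tween-20. Incubations ran 30 min at room temperature, with 10 ug/mL donor/acceptor beads.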
Starred values were filed as active, the others as inactive; [ ] = another dose, or the depositor's remark. This is a sample that favours compounds with a hit; in the whole collection about 12% have one here. Calls follow the shape of the dose curve; as a rule, active = well fitted curve in the direction sought with a large enough effect; inconclusive = small, poorly fitted or top-dose-only effect, or another doubt; inactive = no such curve, though single readings can be large; an effect the other way counts as inactive or inconclusive. Potency is read from the fitted curve at half-maximal effect.

Screening CC(C)c1ccc(OCC(=O)NCc2ccccc2)cc1 returned BAZ2B block 10%, Sfp PPTase inh 15%, G9a inh 5%, L3MBTL1 block 7%, JMJD2A Tudor inh -8% and HP1b chromo inh 35%.
Screening Fc1ccc(CN2CCCCCC2)c(F)c1 returned BAZ2B block inconclusive, Sfp PPTase inh -6%, G9a inh -9%[12.7 µM], L3MBTL1 block -4%, JMJD2A Tudor inh inconclusive and HP1b chromo inh inconclusive.
`CCCn1nnnc1NC(=O)CSc1ccc(Cl)cc1` gave BAZ2B block inconclusive, Sfp PPTase inh 13%, G9a inh 6%[12.7 µM], L3MBTL1 block -2%, JMJD2A Tudor inh inconclusive and HP1b chromo inh 34%.
For c1ccc(COc2ccc(-c3sc(Nc4ccccc4)n[n+]3-c3ccccc3)cc2)cc1 the results were BAZ2B block 45µM*, Sfp PPTase inh 56µM*, G9a inh 22µM* and L3MBTL1 block -4%.
`NC(=O)C1CCN(c2nc(-c3ccccc3-c3ccccc3)cs2)CC1` gave BAZ2B block inconclusive, G9a inh -1%[12.7 µM], L3MBTL1 block -11%, JMJD2A Tudor inh 45µM* and HP1b chromo inh -15%.
Screening COCCN(C(=O)CSc1nnc(Nc2ccccc2F)s1)c1c(N)n(Cc2ccccc2)c(=O)[nH]c1=O returned BAZ2B block -2%, Sfp PPTase inh 25%, G9a inh 14µM*, JMJD2A Tudor inh -16%[57.1 µM] and HP1b chromo inh 3%.
Screening O=C(O)Cc1ccc(N=Nc2c(O)c(C(=O)O)cc3ccccc23)cc1 returned BAZ2B block 28µM*, Sfp PPTase inh -13%, G9a inh 40µM*, L3MBTL1 block 25µM*, JMJD2A Tudor inh 56µM* and HP1b chromo inh 50µM*.
COc1cccc(CN2C(=O)c3cccc(N)c3C2=O)c1 was read as BAZ2B block 129%, Sfp PPTase inh 6%, G9a inh 151%[59 µM], L3MBTL1 block 72%, JMJD2A Tudor inh 114% and HP1b chromo inh 164%.
`COc1ccc(NC(=O)C(NCC(C)C)c2ccccc2)cc1Cl` (stereo not given) gave BAZ2B block 40µM*, Sfp PPTase inh 50µM*, G9a inh 50µM*, JMJD2A Tudor inh 4.5µM* and HP1b chromo inh 16µM*.
Screening CCn1cc(C(=O)NCCN(C)C)c(=O)c2cc(F)c(N3CCN(C)CC3)cc21 returned BAZ2B block -1%, Sfp PPTase inh -2%, G9a inh 50µM*, JMJD2A Tudor inh -9% and HP1b chromo inh 5%.
For Oc1c(Cl)cc(Cl)cc1Sc1cc(Cl)cc(Cl)c1O the results were BAZ2B block 50µM*, Sfp PPTase inh 8%, G9a inh inconclusive and L3MBTL1 block -11%.
[N-]=[N+]=CC(=O)CC(c1ccccc1)N1C(=O)c2ccccc2C1=O (stereo not given) was read as BAZ2B block 32µM*, Sfp PPTase inh -27%, G9a inh inconclusive, L3MBTL1 block inconclusive, JMJD2A Tudor inh 50µM* and HP1b chromo inh 17%.
For CCCn1c(=N)n(CC(=O)c2ccc(Cl)cc2)c2ccccc21 the results were BAZ2B block 3%, Sfp PPTase inh 16%, G9a inh 0%, L3MBTL1 block -1%, JMJD2A Tudor inh 1% and HP1b chromo inh 52%.
`CC(C)(C)c1ccccc1OCCOCCNCc1ccccc1` gave BAZ2B block 79µM*, Sfp PPTase inh -27%, G9a inh 14µM*, L3MBTL1 block 0%, JMJD2A Tudor inh 22µM* and HP1b chromo inh inconclusive.
`CC(=O)Nc1ccc(NC(=O)c2oc3c(c2C)-c2nn(Cc4ccccc4Cl)cc2CC3)cc1` gave BAZ2B block -4%, G9a inh -13%[59 µM], JMJD2A Tudor inh -18% and HP1b chromo inh 27%.
`CCCCNC(=O)CCCCCNS(=O)(=O)c1ccc(Br)cc1` gave Sfp PPTase inh -16%, G9a inh -32%, JMJD2A Tudor inh -14% and HP1b chromo inh 29%.
